An excerpt weighted towards active compounds, which were near 3.1% of everything screened.
TexasRed fluor: counter-screen for TRb-SRC2 inhibitors: fluorescence interference; TRb/SRC2 Texas Red total fluorescence interference; Potency, µM (titrated, usually from 106 µM), inactives show at the top dose fluorescence change, negative = quenching; 280,000 tested, 0.29% active; active means well fitted curve in either direction with a large enough effect; inconclusive means small, poorly fitted or top-dose-only effect
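Flags fluorescent or light-absorbing compounds by total fluorescence, S + 2P, at 555 nm excitation and 632 nm emission. Mixture: 20 nM Texas Red SRC2 peptide, 0.6 uM human TRb LBD, 1 uM T3, 5% DMSO; compound exposure 5 h at ambient temperature.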
Tau fluor counter: counter-screen for tau fibril formation inhibitors; tau K18 P301L Alexa594 fluorescence, heparin fibrillization; Potency, µM (doses to about 57.7 µM), for the others: top-dose activity change, negative = decrease; 280,000 tested, 0.93% active; further: nearly all actives have a fitted effect of over 55% in size
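Human tau K18 P301L (15 uM unlabeled, 0.24 uM Alexa 594-labeled) in 100 mM sodium acetate pH 7 with 20 uM heparin, 6 hr at 37 C. ThT 30 uM added, 1 hr ambient; Alexa 594 FP and total fluorescence read at 555/632 nm.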
Tau ThT inhib: tau fibrillization inhibition (ThT binding) | recombinant tau K18 P301L (four-repeat tau fragment), heparin-induced fibrillization, ThT fluorescence | Potency, µM (series often up to 57.4 µM), for the others: at the top dose activity, negative = inhibition, most hits filed as inhibitors | 270,000 tested, 2.1% active; further: nearly all actives have a fitted effect of over 55% in size
Target sequence (P10636 561-689 P618L limits assumed): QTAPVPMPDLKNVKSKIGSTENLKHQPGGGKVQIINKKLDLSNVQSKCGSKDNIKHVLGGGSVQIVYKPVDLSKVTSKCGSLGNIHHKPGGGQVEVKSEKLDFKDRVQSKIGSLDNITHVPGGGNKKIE
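Tau K18 P301L fragment (15 uM unlabeled plus 0.24 uM Alexa 594-labeled) in 100 mM sodium acetate pH 7 with compound, fibrillization induced by 20 uM heparin for 6 hr at 37 C. Thioflavin T (30 uM) added, fluorescence read after 1 hr (ex 450, em 510 nm).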
Tau fibril FP: blocks human tau fibril formation measured by polarization. P10636. K18 P301L tau heparin fibrillization, Alexa594 FP, 6 h. 280,000 tested, 0.39% active. Potency, µM (top dose mostly 57.7 µM), for inactives: at the top dose activity, negative = inhibition, most hits filed as inhibitors; further: nearly all actives have a fitted effect of over 55% in size
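Human tau K18 […] P301L fragment, 15 uM unlabeled plus 0.24 uM Alexa 594-labeled tau (final), with compound and 20 uM heparin in 100 mM sodium acetate pH 7; 6 hr at 37 C, then Alexa 594 FP read.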
TRb SRC2 PPI: TRbeta-SRC2 interaction inhibition; 280,000 tested, 0.065% active; Potency, µM (highest dose often 106 µM), inactives show top-dose activity change, negative = inhibition, usual class: inhibitors; TRbeta-SRC2 peptide binding, fluorescence polarization; receptor liganded with 1 µM T3; P10828;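 further: plate controls were bound peptide for no effect and peptide without receptor for full effect; nearly all actives have a fitted effect of over 50% in size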
Target sequence (P10828 whole entry, looked up): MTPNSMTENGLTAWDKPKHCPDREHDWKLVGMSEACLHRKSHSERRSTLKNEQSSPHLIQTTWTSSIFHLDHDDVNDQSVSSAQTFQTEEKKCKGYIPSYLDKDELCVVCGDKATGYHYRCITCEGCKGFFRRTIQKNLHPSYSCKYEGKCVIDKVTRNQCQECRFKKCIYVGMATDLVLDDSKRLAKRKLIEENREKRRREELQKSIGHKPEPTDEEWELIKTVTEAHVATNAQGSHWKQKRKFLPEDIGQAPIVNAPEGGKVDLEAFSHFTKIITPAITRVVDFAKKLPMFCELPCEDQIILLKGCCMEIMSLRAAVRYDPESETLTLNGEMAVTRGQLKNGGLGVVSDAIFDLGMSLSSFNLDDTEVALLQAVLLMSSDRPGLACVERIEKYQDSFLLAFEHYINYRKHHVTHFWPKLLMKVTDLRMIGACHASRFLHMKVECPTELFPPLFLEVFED
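TRb LBD 0.6 uM + Texas Red SRC2 peptide 20 nM, 1 uM T3, Tris buffer w/ 5% DMSO; compound pinned, 5 h RT; FP read ex 555/em 632; normalized to unbound and bound controls.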
An asterisk follows results filed as active; [ ] = another dose, or the depositor's remark. Unless noted, the call rests on the fitted dose curve; in most records, active means well fitted curve in the direction sought with a large enough effect; inconclusive means small, poorly fitted or top-dose-only effect, or another doubt; inactive means no such curve, though single readings can be large; an effect the other way counts as inactive or inconclusive. Unless noted, on the % scale 0 is the no-effect control and ±100 the full control effect; potency means the concentration at half of the fitted maximal effect.

What do the screens show for `COc1cc(N/N=C(\C)c2ccc(N)cc2)nc(-c2ccccc2)n1`?
TexasRed fluor: -4%; Tau fluor counter: 14µM*[quencher]; Tau ThT inhib: 16µM*; Tau fibril FP: 3%; TRb SRC2 PPI: -4%

What do the screens show for `CC1=C(C)/C(=N/OC(=O)c2cccc([N+](=O)[O-])c2)C=CC1=O`?
TexasRed fluor: -9%; Tau fluor counter: -18%; Tau ThT inhib: inconclusive; Tau fibril FP: -8%; TRb SRC2 PPI: 2%

How did CCOc1ccc(-c2n[nH]c(C)c2-c2ccccc2OC)c(O)c1 do in these assays?
TexasRed fluor: 1%; Tau fluor counter: -6%; Tau ThT inhib: 0%; Tau fibril FP: 4%; TRb SRC2 PPI: 12%

What do the screens show for `CCOC(=O)c1ccc(NC(=O)Cn2nc(SC)c(S(=O)(=O)c3ccc(Cl)cc3)c2N)cc1`?
TexasRed fluor: 5%; Tau fluor counter: inconclusive; Tau ThT inhib: -7%; Tau fibril FP: 13µM*; TRb SRC2 PPI: -5%

What do the screens show for `O=C(NCc1ccccc1Cl)c1c2c(nc3ccccc13)C(=O)N(C1CCCCC1)C2`?
TexasRed fluor: -5%; Tau fluor counter: -6%; Tau ThT inhib: -3%; Tau fibril FP: -7%; TRb SRC2 PPI: -4%

What do the screens show for `CCn1c(=O)n(CC)c2cc(N3CCCCC3)c(NC(=O)Nc3cc(Cl)ccc3OC)cc21`?
TexasRed fluor: -26%; Tau fluor counter: -20%; Tau ThT inhib: -12%; Tau fibril FP: inconclusive; TRb SRC2 PPI: 8%

How did CCOc1ccc(NC(=O)N2CC3CCCN3c3ccccc32)cc1 (stereo unspecified) do in these assays?
TexasRed fluor: 2%; Tau fluor counter: inconclusive; Tau ThT inhib: inconclusive; Tau fibril FP: 6%; TRb SRC2 PPI: -6%

Results for COc1ccc(NC(=O)c2ccco2)cc1NC(=O)c1cc(Br)ccc1Cl ?
TexasRed fluor: -3%; Tau fluor counter: -17%; Tau ThT inhib: 4%; Tau fibril FP: -15%; TRb SRC2 PPI: 5%

What do the screens show for `COc1c(C2=CC(=O)N(C)C2=O)c2c(n1C)C(=O)c1ccccc1C2=O`?
TexasRed fluor: -1%; Tau fluor counter: 18µM*[quencher]; Tau ThT inhib: 14µM*; Tau fibril FP: -12%; TRb SRC2 PPI: 12%

Results for Cc1cc(Nc2ccc(F)cc2)nc(-n2nc(C)cc2C)n1 ?
TexasRed fluor: -2%; Tau fluor counter: 1%; Tau ThT inhib: 2%; Tau fibril FP: 8%; TRb SRC2 PPI: -1%

Results for COc1cc(C)c(/C=C/C(C)=C/C=C/C(C)=C/C(=O)O)c(C)c1C ?
TexasRed fluor: -1%; Tau fluor counter: inconclusive; Tau ThT inhib: 25µM*; Tau fibril FP: -11%; TRb SRC2 PPI: 7%

What do the screens show for `CC(=O)C1=C(c2cccc([N+](=O)[O-])c2)N(C(C)=O)n2c(C)nnc2S1`?
TexasRed fluor: -7%; Tau fluor counter: -29%; Tau ThT inhib: 3.5µM*; Tau fibril FP: inconclusive; TRb SRC2 PPI: -5%

What do the screens show for `COc1cccc(CNc2ncnc3onc(-c4ccc(F)cc4)c23)c1`?
TexasRed fluor: -21%; Tau fluor counter: -15%; Tau ThT inhib: -1%; Tau fibril FP: inconclusive; TRb SRC2 PPI: 0%

Results for CCc1cc2c(N=Nc3c(O)[nH]c4ccccc34)ncnc2s1 ?
TexasRed fluor: 0%; Tau fluor counter: -5%; Tau ThT inhib: inconclusive; Tau fibril FP: -4%; TRb SRC2 PPI: 5%

How did CC1CC=CC2C1C(=O)N(Cc1ccccc1)C2c1ccc(/C=C/c2ccccc2)cc1F (stereo unspecified) do in these assays?
TexasRed fluor: 0%; TRb SRC2 PPI: -1%

What do the screens show for `CC(C)[C@@H](OCc1ccccc1)[C@H](C)/C=N\OC[C@@H](O)[C@@H]1O[C@@H]2OC(C)(C)O[C@@H]2[C@H]1O`?
TexasRed fluor: -7%[11.2 µM]; Tau fluor counter: -3%[11.6 µM]; Tau ThT inhib: -8%[11.5 µM]; Tau fibril FP: -5%[11.6 µM]; TRb SRC2 PPI: -3%[11.2 µM]

Results for COc1cccc(Oc2cn[nH]c2-c2ccc(OC)cc2O)c1 ?
TexasRed fluor: 0%; Tau fluor counter: 14µM*[quencher]; Tau ThT inhib: -11%; Tau fibril FP: -11%; TRb SRC2 PPI: 1%

What do the screens show for `Cc1cc2c(c(=O)o1)[C@@H](O)[C@H]1O[C@@H]1C2=O`?
TexasRed fluor: 1%[11.2 µM]; Tau fluor counter: inconclusive; Tau ThT inhib: inconclusive; Tau fibril FP: inconclusive; TRb SRC2 PPI: 1%[11.2 µM]

Results for O=C(Cn1c(=O)n(-c2ccccc2)c(=O)c2ccc(C(=O)NCc3ccc4c(c3)OCO4)cc21)Nc1ccc(F)c(Cl)c1 ?
TexasRed fluor: 0%; Tau fluor counter: -25%; Tau ThT inhib: 6%; Tau fibril FP: 25µM*; TRb SRC2 PPI: 2%

How did Cc1ccc(Cl)cc1N1CCN(C(=O)c2ccc(CS(=O)c3ccccc3)o2)CC1 (stereo unspecified) do in these assays?
TexasRed fluor: 4%; Tau fluor counter: -4%; Tau ThT inhib: inconclusive; Tau fibril FP: -1%; TRb SRC2 PPI: -3%

How did CNC(=O)N(O)C1N(/N=C/c2cccnc2)C(=S)SC1(C)C (stereo unspecified) do in these assays?
TexasRed fluor: -2%; Tau fluor counter: -10%; Tau ThT inhib: -8%; Tau fibril FP: -6%; TRb SRC2 PPI: -10%

What do the screens show for `CCCCCC(=O)Nc1nc(C)c(-c2csc(Nc3ccccc3OC)n2)s1`?
TexasRed fluor: 17%; Tau fluor counter: 11µM*[quencher]; Tau ThT inhib: inconclusive; Tau fibril FP: inconclusive; TRb SRC2 PPI: -2%

What do the screens show for `O=C(N/N=C/c1cccc(Oc2ccc([N+](=O)[O-])cc2[N+](=O)[O-])c1)c1cncc(Br)c1`?
TexasRed fluor: 4%; Tau fluor counter: 8.9µM*[quencher]; Tau ThT inhib: inconclusive; Tau fibril FP: 4%; TRb SRC2 PPI: 0%

How did Cc1ccccc1OCC(=O)NCC(=O)N/N=C/c1cccc([N+](=O)[O-])c1 do in these assays?
TexasRed fluor: -3%; Tau fluor counter: -2%; Tau ThT inhib: -12%; Tau fibril FP: 2%; TRb SRC2 PPI: -1%

How did COc1ccc(-c2cc(-c3c(O)c(OC)c4occc4c3OC)[nH]n2)cc1OC do in these assays?
TexasRed fluor: -10%; Tau fluor counter: 14µM*[quencher]; Tau ThT inhib: 11µM*; Tau fibril FP: 11%; TRb SRC2 PPI: -11%

What do the screens show for `O=[N+]([O-])c1ccc2c(c1)Cc1ccccc1-2`?
TexasRed fluor: -6%[201 µM]; TRb SRC2 PPI: 5%[201 µM]

What do the screens show for `CCOc1ccc(/C=C2\SC(=S)N(NS(=O)(=O)c3ccccc3)C2=O)cc1OC`?
TexasRed fluor: -4%; Tau fluor counter: -6%; Tau ThT inhib: 14µM*; Tau fibril FP: 8%; TRb SRC2 PPI: 4%

What do the screens show for `COc1ccc(NS(=O)(=O)c2cc([N+](=O)[O-])ccc2N/N=C\c2c(C)[nH]c3ccccc23)cc1`?
TexasRed fluor: 0%; Tau fluor counter: 3.2µM*[quencher]; Tau ThT inhib: 2.5µM*; Tau fibril FP: 6%; TRb SRC2 PPI: 1%

How did O=[N+]([O-])c1ccc(N2CCCCC2)cc1 do in these assays?
TexasRed fluor: -3%; Tau fluor counter: -19%; Tau ThT inhib: 8.9µM*; Tau fibril FP: -8%; TRb SRC2 PPI: -6%

Screens deposited in PubChem BioAssay by National Center for Advancing Translational Sciences (NCATS).
